From ChEMBL document CHEMBL2218924, “A broad activity screen in support of a chemogenomic map for kinase signalling research and drug discovery” (Biochem J, 2013)

Key:
[1] = target: Death-associated protein kinase 1 (Homo sapiens) (UniProt P53355); settings: at 10 µM
[2] = target: Death-associated protein kinase 2 (Homo sapiens) (UniProt Q9UIK4); settings: at 1 µM
[3] = target: T1, Serine/threonine-protein kinase DCLK2 (Homo sapiens) (UniProt Q8N568); settings: at 1 µM
T1 sequence (whole entry): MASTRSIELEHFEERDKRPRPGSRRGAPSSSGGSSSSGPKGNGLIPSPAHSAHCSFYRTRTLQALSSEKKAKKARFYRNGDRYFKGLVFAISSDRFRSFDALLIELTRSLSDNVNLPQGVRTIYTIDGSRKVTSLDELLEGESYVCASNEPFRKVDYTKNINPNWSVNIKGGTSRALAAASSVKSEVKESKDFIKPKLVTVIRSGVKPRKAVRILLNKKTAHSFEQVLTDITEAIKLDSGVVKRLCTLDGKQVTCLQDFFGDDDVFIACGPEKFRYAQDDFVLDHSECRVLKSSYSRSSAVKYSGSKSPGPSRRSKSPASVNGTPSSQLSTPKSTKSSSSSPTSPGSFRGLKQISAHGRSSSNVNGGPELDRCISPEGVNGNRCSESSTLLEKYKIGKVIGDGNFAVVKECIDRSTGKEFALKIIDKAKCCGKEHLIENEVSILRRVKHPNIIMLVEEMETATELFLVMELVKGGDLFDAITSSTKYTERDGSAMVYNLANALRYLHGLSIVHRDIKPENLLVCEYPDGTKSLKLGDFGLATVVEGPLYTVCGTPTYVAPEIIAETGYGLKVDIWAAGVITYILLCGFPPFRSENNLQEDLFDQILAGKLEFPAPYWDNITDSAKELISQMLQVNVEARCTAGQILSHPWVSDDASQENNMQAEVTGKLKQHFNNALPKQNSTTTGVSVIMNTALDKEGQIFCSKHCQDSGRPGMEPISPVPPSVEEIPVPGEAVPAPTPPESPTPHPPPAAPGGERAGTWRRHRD

[4] = target: T1, Serine/threonine-protein kinase DCLK2 (Homo sapiens); settings: at 10 µM
[5] = target: T2, Discoidin domain-containing receptor 2 (Homo sapiens) (UniProt Q16832); settings: at 10 µM
T2 sequence (whole entry): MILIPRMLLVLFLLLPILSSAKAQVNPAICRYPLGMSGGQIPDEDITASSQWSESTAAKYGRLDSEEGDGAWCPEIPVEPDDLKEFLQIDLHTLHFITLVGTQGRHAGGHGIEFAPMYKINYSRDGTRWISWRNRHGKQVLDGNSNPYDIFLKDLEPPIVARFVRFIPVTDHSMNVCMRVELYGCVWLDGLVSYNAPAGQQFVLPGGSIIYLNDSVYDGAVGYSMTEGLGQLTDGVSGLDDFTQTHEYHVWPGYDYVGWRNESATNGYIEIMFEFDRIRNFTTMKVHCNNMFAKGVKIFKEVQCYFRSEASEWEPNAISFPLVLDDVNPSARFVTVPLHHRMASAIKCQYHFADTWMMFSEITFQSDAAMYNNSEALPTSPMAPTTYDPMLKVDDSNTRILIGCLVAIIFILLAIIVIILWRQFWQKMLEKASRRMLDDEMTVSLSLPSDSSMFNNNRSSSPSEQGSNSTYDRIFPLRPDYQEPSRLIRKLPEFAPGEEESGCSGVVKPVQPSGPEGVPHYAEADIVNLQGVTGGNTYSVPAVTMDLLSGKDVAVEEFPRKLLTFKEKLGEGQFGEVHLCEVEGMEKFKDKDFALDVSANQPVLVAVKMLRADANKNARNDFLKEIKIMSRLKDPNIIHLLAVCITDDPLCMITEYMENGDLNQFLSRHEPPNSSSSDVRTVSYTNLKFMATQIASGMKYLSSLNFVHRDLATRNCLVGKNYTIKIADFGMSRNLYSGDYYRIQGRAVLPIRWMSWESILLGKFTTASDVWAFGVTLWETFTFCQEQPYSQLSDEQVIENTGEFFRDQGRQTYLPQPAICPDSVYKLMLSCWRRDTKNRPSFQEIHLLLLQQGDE

[6] = target: T3, Myotonin-protein kinase (Homo sapiens) (UniProt Q09013); settings: at 1 µM
T3 sequence (whole entry): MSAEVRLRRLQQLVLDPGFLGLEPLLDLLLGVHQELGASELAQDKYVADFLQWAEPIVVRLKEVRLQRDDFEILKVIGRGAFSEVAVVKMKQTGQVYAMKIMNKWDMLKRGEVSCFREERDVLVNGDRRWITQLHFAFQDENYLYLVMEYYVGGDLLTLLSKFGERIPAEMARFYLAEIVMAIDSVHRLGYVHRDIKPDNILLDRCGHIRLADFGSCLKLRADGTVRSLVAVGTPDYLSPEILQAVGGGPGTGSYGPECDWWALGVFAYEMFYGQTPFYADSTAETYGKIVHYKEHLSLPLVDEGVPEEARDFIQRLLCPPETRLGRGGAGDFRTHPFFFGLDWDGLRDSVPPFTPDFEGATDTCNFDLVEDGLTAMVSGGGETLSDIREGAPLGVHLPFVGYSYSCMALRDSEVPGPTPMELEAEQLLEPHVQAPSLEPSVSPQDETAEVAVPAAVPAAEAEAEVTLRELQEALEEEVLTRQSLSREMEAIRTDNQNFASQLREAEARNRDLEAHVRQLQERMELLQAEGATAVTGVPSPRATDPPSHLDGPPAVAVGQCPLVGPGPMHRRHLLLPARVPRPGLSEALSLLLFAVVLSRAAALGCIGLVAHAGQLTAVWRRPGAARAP

[7] = target: T3, Myotonin-protein kinase (Homo sapiens); settings: at 10 µM
[8] = target: T4, Serine/threonine-protein kinase 17A (Homo sapiens) (UniProt Q9UEE5); settings: at 1 µM
T4 sequence (whole entry): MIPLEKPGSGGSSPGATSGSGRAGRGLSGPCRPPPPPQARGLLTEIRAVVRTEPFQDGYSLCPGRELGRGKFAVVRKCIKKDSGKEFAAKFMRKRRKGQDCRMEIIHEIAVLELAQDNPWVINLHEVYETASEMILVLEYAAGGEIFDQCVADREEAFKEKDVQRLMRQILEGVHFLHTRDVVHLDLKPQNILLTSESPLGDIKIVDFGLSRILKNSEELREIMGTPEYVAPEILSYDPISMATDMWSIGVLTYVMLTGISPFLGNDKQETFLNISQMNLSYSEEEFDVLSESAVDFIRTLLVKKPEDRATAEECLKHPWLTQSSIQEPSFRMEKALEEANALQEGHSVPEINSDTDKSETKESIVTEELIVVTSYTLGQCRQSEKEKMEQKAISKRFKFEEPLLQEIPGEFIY

[9] = target: T4, Serine/threonine-protein kinase 17A (Homo sapiens); settings: at 10 µM
[10] = target: T5, Dual specificity tyrosine-phosphorylation-regulated kinase 2 (Homo sapiens) (UniProt Q92630); settings: at 1 µM
T5 sequence (whole entry): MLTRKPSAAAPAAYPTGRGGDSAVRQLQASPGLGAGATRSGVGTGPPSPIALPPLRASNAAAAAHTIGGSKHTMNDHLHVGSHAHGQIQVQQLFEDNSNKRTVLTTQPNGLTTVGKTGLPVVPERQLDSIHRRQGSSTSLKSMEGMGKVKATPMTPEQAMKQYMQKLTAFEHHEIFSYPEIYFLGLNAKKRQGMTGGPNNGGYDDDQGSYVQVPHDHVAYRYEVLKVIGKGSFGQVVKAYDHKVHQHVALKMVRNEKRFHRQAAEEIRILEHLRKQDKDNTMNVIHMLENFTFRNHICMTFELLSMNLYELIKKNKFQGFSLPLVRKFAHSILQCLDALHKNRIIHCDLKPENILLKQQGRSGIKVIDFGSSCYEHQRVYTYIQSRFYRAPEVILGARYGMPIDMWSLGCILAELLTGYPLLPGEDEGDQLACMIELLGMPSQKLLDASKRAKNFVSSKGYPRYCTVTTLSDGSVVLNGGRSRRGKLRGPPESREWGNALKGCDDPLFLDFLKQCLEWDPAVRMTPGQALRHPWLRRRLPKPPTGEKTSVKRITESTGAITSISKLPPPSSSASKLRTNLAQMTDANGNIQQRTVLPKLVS

[11] = target: T5, Dual specificity tyrosine-phosphorylation-regulated kinase 2 (Homo sapiens); settings: at 10 µM
[12] = target: T6, Ephrin type-A receptor 1 (Homo sapiens) (UniProt P21709); settings: at 1 µM
T6 sequence (whole entry): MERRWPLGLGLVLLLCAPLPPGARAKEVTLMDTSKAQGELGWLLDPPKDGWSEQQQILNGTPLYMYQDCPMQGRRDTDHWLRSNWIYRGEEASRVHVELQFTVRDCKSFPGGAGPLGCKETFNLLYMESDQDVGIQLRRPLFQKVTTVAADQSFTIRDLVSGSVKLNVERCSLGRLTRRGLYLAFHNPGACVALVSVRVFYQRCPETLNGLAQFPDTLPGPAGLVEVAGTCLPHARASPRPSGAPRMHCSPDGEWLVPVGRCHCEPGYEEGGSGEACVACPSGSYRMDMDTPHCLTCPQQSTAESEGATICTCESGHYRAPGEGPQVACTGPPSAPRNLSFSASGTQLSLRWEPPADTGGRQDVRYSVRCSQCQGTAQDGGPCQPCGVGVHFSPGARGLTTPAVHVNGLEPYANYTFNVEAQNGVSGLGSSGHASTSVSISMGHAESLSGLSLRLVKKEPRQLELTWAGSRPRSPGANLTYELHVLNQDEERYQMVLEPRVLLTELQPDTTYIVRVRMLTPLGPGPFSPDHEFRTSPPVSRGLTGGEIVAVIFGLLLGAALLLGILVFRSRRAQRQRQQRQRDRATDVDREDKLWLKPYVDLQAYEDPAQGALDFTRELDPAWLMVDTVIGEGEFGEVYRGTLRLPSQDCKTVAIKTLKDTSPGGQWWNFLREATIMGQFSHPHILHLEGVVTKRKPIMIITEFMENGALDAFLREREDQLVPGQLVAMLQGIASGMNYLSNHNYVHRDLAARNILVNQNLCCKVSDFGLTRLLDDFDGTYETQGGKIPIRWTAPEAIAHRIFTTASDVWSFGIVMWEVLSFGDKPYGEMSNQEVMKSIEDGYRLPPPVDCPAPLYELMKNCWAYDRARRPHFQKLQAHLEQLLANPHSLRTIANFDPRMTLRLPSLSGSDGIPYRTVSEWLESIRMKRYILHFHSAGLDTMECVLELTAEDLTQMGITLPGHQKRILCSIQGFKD

[13] = target: T6, Ephrin type-A receptor 1 (Homo sapiens); settings: at 10 µM
[14] = target: Ephrin type-A receptor 2 (Homo sapiens) (UniProt P29317); settings: at 1 µM
Ephrin type-A receptor 2 (Homo sapiens), sequence (P29317 whole entry): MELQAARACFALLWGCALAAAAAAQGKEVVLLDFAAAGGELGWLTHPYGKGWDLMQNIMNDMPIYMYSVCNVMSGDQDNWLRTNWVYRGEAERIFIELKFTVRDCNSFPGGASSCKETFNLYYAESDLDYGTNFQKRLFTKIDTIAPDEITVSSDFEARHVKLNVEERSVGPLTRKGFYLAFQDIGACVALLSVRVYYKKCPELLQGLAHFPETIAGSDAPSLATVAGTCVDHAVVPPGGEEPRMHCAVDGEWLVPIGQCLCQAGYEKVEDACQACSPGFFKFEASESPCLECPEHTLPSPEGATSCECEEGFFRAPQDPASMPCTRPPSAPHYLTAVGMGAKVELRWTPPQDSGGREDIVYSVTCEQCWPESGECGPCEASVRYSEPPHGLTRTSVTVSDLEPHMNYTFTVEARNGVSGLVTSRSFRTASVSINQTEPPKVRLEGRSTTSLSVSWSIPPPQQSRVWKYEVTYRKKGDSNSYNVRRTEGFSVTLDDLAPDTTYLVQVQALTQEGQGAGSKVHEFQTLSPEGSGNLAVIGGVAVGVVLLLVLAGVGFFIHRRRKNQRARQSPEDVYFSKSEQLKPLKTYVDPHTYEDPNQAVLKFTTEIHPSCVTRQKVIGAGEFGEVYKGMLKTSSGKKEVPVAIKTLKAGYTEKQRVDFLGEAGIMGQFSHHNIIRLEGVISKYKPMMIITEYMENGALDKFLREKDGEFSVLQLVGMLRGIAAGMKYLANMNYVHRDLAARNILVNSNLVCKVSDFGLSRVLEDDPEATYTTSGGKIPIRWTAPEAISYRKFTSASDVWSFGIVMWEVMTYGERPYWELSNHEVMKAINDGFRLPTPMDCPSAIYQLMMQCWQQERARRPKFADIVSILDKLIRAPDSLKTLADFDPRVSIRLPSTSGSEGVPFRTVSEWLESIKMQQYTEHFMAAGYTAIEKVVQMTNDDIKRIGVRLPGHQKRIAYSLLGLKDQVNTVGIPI

[15] = target: Ephrin type-A receptor 2 (Homo sapiens) (UniProt P29317); settings: at 10 µM
[16] = target: T7, Ephrin type-A receptor 3 (Homo sapiens) (UniProt P29320); settings: at 1 µM
T7 sequence (whole entry): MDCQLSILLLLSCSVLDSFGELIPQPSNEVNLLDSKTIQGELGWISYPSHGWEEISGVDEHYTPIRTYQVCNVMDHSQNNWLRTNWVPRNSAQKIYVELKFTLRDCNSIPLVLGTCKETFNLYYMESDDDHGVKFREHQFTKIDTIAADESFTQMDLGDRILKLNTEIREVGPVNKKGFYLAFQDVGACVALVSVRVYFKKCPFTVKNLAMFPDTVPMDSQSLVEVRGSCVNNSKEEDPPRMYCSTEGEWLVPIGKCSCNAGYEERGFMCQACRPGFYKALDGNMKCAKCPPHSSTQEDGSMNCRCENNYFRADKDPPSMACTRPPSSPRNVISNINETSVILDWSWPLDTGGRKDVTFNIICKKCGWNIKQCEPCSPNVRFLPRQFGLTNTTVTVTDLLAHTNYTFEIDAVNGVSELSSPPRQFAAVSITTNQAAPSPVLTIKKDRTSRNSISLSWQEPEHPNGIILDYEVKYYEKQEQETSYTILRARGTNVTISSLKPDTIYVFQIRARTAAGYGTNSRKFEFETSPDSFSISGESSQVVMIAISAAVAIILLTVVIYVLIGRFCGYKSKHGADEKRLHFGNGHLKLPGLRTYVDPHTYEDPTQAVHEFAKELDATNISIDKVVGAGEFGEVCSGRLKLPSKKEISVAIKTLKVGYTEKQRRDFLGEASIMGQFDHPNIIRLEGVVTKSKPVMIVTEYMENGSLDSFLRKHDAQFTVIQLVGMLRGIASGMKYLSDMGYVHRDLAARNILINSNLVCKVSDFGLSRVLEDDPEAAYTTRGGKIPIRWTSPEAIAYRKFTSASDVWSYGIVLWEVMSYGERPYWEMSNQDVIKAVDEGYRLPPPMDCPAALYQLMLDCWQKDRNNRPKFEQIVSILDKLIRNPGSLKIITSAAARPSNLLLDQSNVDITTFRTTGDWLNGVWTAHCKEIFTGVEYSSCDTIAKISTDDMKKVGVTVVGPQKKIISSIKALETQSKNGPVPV

[17] = target: T2, Discoidin domain-containing receptor 2 (Homo sapiens); settings: at 1 µM

Death-associated protein kinase 2 (Homo sapiens), sequence (Q9UIK4 whole entry, looked up): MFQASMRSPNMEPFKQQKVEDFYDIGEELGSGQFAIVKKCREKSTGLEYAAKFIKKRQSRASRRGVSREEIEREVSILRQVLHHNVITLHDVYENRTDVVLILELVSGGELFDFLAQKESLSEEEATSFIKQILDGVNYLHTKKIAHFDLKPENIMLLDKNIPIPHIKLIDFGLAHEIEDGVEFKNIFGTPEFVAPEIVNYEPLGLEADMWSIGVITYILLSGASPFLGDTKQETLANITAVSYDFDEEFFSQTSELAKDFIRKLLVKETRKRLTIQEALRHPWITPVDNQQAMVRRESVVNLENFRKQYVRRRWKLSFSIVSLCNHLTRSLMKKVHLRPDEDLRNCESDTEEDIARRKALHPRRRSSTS
Death-associated protein kinase 1 (Homo sapiens), sequence (P53355 whole entry, looked up): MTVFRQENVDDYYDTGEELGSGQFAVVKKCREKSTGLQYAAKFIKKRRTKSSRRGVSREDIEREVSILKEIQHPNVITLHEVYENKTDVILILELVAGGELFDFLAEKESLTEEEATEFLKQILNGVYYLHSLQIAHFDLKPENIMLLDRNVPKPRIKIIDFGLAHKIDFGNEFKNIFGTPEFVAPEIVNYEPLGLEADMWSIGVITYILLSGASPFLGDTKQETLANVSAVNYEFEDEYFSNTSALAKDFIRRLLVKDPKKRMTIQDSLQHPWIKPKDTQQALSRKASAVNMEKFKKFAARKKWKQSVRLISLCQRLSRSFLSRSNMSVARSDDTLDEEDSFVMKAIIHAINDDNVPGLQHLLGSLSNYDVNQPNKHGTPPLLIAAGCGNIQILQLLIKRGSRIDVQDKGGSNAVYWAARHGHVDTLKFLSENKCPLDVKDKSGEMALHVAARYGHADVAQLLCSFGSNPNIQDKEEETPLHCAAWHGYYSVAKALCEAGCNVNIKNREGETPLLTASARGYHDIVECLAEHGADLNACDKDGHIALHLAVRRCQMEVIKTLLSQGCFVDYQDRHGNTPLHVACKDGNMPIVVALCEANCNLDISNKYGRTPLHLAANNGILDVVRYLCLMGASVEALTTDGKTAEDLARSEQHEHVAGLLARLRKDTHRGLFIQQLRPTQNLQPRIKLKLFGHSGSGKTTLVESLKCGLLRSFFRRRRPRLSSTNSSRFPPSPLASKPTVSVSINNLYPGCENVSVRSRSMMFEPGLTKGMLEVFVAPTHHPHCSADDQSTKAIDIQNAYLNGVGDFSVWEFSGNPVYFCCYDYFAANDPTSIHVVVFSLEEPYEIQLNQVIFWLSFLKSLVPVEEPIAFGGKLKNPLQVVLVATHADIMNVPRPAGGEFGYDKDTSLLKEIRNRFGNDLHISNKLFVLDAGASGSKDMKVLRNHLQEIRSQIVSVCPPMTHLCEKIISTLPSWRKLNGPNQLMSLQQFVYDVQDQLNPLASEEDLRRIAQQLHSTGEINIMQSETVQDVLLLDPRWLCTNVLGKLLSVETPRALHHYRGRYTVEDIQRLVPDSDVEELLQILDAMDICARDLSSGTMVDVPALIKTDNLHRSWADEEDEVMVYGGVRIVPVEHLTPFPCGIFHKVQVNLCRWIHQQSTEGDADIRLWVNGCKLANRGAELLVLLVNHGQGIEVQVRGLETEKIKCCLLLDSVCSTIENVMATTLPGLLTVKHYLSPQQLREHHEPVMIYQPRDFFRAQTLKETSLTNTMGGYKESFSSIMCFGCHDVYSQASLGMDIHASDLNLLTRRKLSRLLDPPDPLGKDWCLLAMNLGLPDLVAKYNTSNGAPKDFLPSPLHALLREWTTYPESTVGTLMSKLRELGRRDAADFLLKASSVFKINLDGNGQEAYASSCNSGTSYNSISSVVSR

Structure (SMILES) | residual activity [1] [%] | residual activity [2] [%] | residual activity [3] [%] | residual activity [4] [%] | residual activity [5] [%] | residual activity [6] [%] | residual activity [7] [%] | residual activity [8] [%] | residual activity [9] [%] | residual activity [10] [%] | residual activity [11] [%] | residual activity [12] [%] | residual activity [13] [%] | residual activity [14] [%] | residual activity [15] [%] | residual activity [16] [%] | residual activity [17] [%]
c1ccc2c(-c3ccncc3)c[nH]c2c1 | 91 | 100 | 75 | 98 | 97 | 147 | 132 | 102 | 60 | 77 | 21 | 87 | 69 | 104 | 92 | 106 | –
Cc1cc2ncc(-c3ccccc3)nc2cc1C | 88 | 99 | 95 | 67 | 90 | 97 | 135 | 70 | 95 | 85 | 105 | 96 | 105 | 109 | 97 | 103 | 102
